GPR151 ag: activates the human receptor GPR151. 1% of 650,000 active. PathHunter beta-arrestin GPR151 cells, luminescence. Q8TDV0. AID 1508602. activation, % at 11.2 µM; in the data active means activation above about 4.9%;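 further: 0% = median of compound wells and 100% = cells with positive control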
FBW7 act: human FBW7 E3 ligase activation, primary screen | Q969H0 | AlphaScreen FBW7–phospho-cyclin E peptide binding, activator screen | 0.13% of 650,000 active | normalized activity (activation), % at 26.1 µM | AID 1259310; in the data active means normalized activity above about 1.9%;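 further: purified mutant Fbw7 with reduced substrate affinity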
Target sequence (Q969H0 whole entry, looked up): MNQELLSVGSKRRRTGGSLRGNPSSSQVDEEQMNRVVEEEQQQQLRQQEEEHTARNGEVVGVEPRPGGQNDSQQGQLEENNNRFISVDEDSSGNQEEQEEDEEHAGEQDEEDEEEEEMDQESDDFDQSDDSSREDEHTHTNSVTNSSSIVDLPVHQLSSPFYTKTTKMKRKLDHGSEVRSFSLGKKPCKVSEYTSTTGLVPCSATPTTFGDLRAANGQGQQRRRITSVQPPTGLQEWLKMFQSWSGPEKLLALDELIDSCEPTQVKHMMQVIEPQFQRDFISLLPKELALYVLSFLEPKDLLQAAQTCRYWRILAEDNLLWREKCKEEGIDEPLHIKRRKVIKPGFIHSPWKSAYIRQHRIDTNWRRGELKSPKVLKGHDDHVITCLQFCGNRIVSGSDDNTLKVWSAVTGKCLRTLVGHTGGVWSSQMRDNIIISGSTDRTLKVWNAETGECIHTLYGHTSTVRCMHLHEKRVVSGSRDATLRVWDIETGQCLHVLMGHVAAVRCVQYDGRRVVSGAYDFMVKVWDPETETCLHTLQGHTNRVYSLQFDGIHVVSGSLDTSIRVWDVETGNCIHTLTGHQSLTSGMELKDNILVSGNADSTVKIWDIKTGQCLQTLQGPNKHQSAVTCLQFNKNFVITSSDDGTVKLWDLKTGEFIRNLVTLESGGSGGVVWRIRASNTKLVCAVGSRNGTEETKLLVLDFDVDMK
MITF inh: inhibitors of human MITF; O75030; AlphaScreen MITF homodimerization, bead proximity signal; inhibition, % at 2.6 µM; 0.91% of 650,000 active; AID 1259374; in the data active means inhibition above about 50%;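 further: 0% = vehicle wells with protein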
TEAD-YAP block: TEAD-YAP interaction inhibition | HEK-TIYL cells, TEAD-Gal4/YAP UAS-luciferase luminescence | 1.4% of 640,000 active | inhibition, % at 9.12 µM | AID 1259422; in the data active means inhibition above about 32%;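 further: 0% = median of test compound wells and 100% = reference inhibitor wells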
Starred values were filed as active, the others as inactive; ! = a repeat was not active. Hits are enriched below; roughly 3.5% of the tested compounds scored in any of these assays.

SMILES | GPR151 ag | FBW7 act | MITF inh | TEAD-YAP block
Nc1nc2ccccc2n1C(=O)c1ccc(F)cc1 | -5 | 0 | 1 | 52*
O=C(Nc1nc(-c2ccc(Oc3ccccc3)cc2)cs1)C1CC1 | 1 | 0 | 8 | -2
Cc1cccc(-n2ncc3c(Nc4cccc5c4CCCC5)ncnc32)c1 | 0 | 0 | 18 | 42*
O=C(Nc1cccc(O)c1)c1cc(-c2cccs2)on1 | -4 | 1 | 13 | 77*
CCOC(=O)C1(Cc2cccc(OC)c2)CCCN(C(=O)c2ccncc2)C1 (centres undefined) | -1 | 0 | 14 | -19
O=C(Cc1ccc2c(c1)OCCO2)Nc1ccc2ccccc2c1 | 0 | 0 | 0 | 42*
CC(=O)NCc1c(C)ncc2c1CCN(C(=O)Cc1cc(=O)oc3cc(C)ccc13)C2 | -1 | 0 | 4 | 5
CCNc1nc(Nc2ccc3c(c2)OCO3)c2[nH]cnc2n1 | -1 | 0 | -2 | 1
COc1ccc(NC(=S)N(CCCN2CCOCC2)Cc2cccnc2)cc1Cl | 0 | 0 | 18 | -11
CCC(C)Oc1ccccc1C1CC(=O)NC2=C1C(=O)CCC2 (centres undefined) | -1 | 0 | 5 | 38*
Oc1c(-c2cc(-c3ccccc3)n[nH]2)ccc2ccccc12 | 0 | 0 | 11 | -78
CCOc1cc(Br)cc(/C=N/NC(=O)c2cccnc2)c1O | 0 | -1 | 53* | 78*
Cc1ncn(-c2ccc(Nc3ncc4cccc(-c5cnn(C(C)C)c5)c4n3)cc2)n1 | 0 | 0 | 13 | 52*
CC(C)Cn1cc(C(=O)NCC2COc3ccccc3O2)c2c3ccccc3n(C)c2c1=O (centres undefined) | 0 | 1 | 4 | 5
O=C(Nc1ccc(Oc2ccccc2)cc1)c1cn(-c2ccc(F)cc2F)c(=O)c2ccccc12 | 1 | 0 | 9 | -2
CCNc1nc(NCC)nc(Sc2ccc([N+](=O)[O-])cc2[N+](=O)[O-])n1 | 0 | 0 | 1 | 51*
Cc1[nH]n(-c2ccccc2)c(=O)c1/C=N/N/C(=N/c1ccccn1)c1ccccn1 | 2 | -1 | 52* | 12
CCCN1CCc2nc(NC(=O)c3sc4ccccc4c3Cl)sc2C1 | -1 | 0 | 8 | 34*
Cc1cc2nc(C3CCCN3C(=O)CN3CCCCC3)[nH]c2cc1C (centres undefined) | 0 | 0 | 7 | -3
CCCn1cc(-c2ccc(Nc3nccc(-c4cncc(N5CCOCC5)c4)n3)cc2)cn1 | 1 | 0 | 7 | 47*
O=C(CSc1cccc2cccnc12)N/N=C/c1c(O)ccc2ccccc12 | 0 | 0 | 12 | 34*
COc1ccc(CCNc2cc(-c3ccc(OC)nc3)nc(N)n2)cc1 | -1 | 0 | 0 | 51*
CCOC(=O)c1ccc(N(C)S(=O)(=O)c2ccc(C)cc2)cc1 | 0 | 0 | -16 | -4
CCCOc1ccccc1/C=C1\SC(N)=NC1=O | 0 | 0 | 4 | 7
C/C(=N\Nc1nc2ccccc2s1)c1ccc(O)cc1 | -1 | 0 | 12 | -59
SMILES | GPR151 ag | FBW7 act | MITF inh | TEAD-YAP block
Cc1ccc(-c2cnc(SCC(=O)N3CCCC3)n2C)cc1 | -1 | 0 | -17 | 58*
Cc1ccc(-c2cccc3cnc(Nc4ccc(-n5cnc(C)n5)cc4)nc23)cn1 | -2 | 1 | 13 | 61*
CCOc1ccc(C2C=C(c3ccc(CC)cc3)Nc3ncnn32)cc1OC (centres undefined) | 0 | 0 | 27 | 37*
COc1cc(C(=O)NC(=S)Nc2ccc(C(=O)O)cc2)cc(OC)c1OC | -1 | 0 | -15 | 3
COc1cccc(/C=N/NC(=O)c2ccc(C(C)(C)C)cc2)c1O | 3 | -1 | 15 | 39*
CCC[n+]1cccc2cc(OC)ccc21 | 1 | 0 | -1 | 1
Cc1cc2c(cc1C)CN(c1cccc(C(=O)NN)c1)C2 | 2 | 0 | -7 | 38*
CCOc1ccc(Nc2c(-c3ccccc3)c(=O)c2=O)cc1 | -2 | 0 | 20 | 60*
N/C(=N\OC(=O)c1cccc(Cl)c1)c1ccccn1 | -6 | 0 | 12 | 49*
O=C1ON=C(c2ccccc2)/C1=C\c1ccccc1OCc1ccc(Cl)cc1 | 1 | 0 | 68* | -38
Cc1cccc(N(C(=O)c2ccccn2)C2(C(=O)Nc3c(C)cccc3C)CCCC2)c1 | 0 | 0 | 19 | -10
Cc1ccc([N+](=O)[O-])cc1S(=O)(=O)Nc1ccc(N)cc1 | -1 | 0 | 9 | -1
CCc1c(C)sc(NC(=O)C2CC2c2ccccc2)c1C(N)=O (centres undefined) | 4 | 0 | 9 | 33*
CC1(C)CC(=O)C2=C(C1)NC(=S)NC2c1cccc(F)c1 (centres undefined) | 0 | 0 | -1 | 52*
COCCn1c(=S)[nH]c2cc(C(=O)OC)ccc2c1=O | 0 | 0 | 14 | 18
Cc1ccccc1OCC(=O)Nc1ccc(Cl)cc1 | -1 | 0 | 10 | -42
N#Cc1c(N)nc(SCC(=O)c2ccc(F)cc2)c(C#N)c1-c1ccc(O)cc1 | 4 | 0 | -5 | 34*
COc1ccc(-c2ccc(C)c(NC(=O)Cc3ccc(OC)c(OC)c3)c2)nn1 | 0 | 1 | 10 | 64*
COc1ccc(CN2CCN(C(=O)CCC3CCCC3)CC2)c(OC)c1 | 0 | 0 | 48 | 2
O=C(NC1CCC1)c1cc(COc2cccc3cnccc23)on1 | 0 | 0 | 6 | 27
COCC(C)NC(=O)c1cc(-c2cccc(OC)c2)on1 (centres undefined) | -1 | 1.9* | -19 | -42
CN1CCN(c2ccc(-c3nc(NCc4cccnc4)c4ncn(-c5ccsc5)c4n3)cc2)CC1 | -3 | 0 | 32 | 36*
Nc1ncn([C@@H]2O[C@H](CO)[C@@H](O)[C@H]2O)c(=O)n1 | 2 | 0 | -10 | 83*
c1ccc2c(c1)OC[C@H](c1nc3ccc(-c4ccncc4)cc3[nH]1)O2 | 0 | 0 | 17 | -31
CCOC(=O)c1c(-c2ccccc2)csc1NC(=O)c1cncc(Br)c1 | -1 | 0 | 7 | 3
SMILES | GPR151 ag | FBW7 act | MITF inh | TEAD-YAP block
COc1ccc(CCNCc2ccc(-n3ccnc3)cc2)cc1 | -1 | 0 | 36 | -1
NC(=O)N1CCn2c3c(c4cc(C5CCCCC5)ccc42)CCCC31 (centres undefined) | 2 | 0 | -2 | 4
COC(=O)C(C)Oc1cc(OC(C)C(=O)OC)c2c3c(c(=O)oc2c1)CCC3 (centres undefined) | 0 | 1 | -12 | 44*
N#Cc1ccccc1NC(=O)CSc1nnc(-c2ccccc2)o1 | 2 | 0 | 6 | -14
Cc1cc(C)cc(NC(=O)c2ocnc2C)c1 | -4 | 0 | 10 | -10
CCN(CC)CCn1c2ccccc2c2nc3ccccc3nc21 | -1 | 0 | 2 | 76*
Cc1c(C(C)NC(=O)c2cc(COc3cccc4cnccc34)on2)cnn1C (centres undefined) | -1 | 0 | 12 | 43*
COC(=O)c1c(N)sc(C(=O)NCCc2ccccc2)c1C | -5 | 1 | 8 | 73*
